A selection: hits, their analogues and other compounds. The true share with any hit is near 19%.
HT1080NT lethal = kills 2HG-producing HT-1080-NT fibrosarcoma cells. HT-1080-NT fibrosarcoma viability, CellTiter-Glo ATP luminescence, 48 h. actives 1.6% (n = 360,000). AID 686970. Potency, µM (titrated, usually from 46.1 µM), actives largely listed as cytotoxic;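 further: NT is the 2HG producing partner of a matched IDH1 knockdown line; nearly all actives have a fitted effect of over 55% in size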
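Read-out is CellTiter-Glo luminescence after 10 minutes at room temperature, following 48 hours' compound treatment of HT-1080-NT cells (750 cells/well, RPMI, 5% FBS, 37 degrees C).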
TDP1 cell noCPT = qHTS for Inhibitors of human tyrosyl-DNA phosphodiesterase 1 (TDP1): qHTS in cells in absence of CPT | DT40 Tdp1-/- hTDP1 cells, no CPT, ATP luminescence, 48 h | Potency, µM (series often up to 46.2 µM), usual class: inhibitors | actives 15% (n = 420,000) | AID 686978, 2013; further: nearly all actives have a fitted effect of over 55% in size
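Luminescent ATP content (CellTiter-Glo) served as the growth readout. Knockout chicken DT40 cells expressing human TDP1 were exposed to compounds without camptothecin for a minimum 48 hr at 37 °C.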
TDP1 cell CPT = DT40-hTDP1 cell growth loss with CPT. Potency, µM (series often up to 46.2 µM), most hits filed as inhibitors. chicken DT40 Tdp1-/-;hTDP1 cells + 20 nM CPT, ATP luminescence, 48 h. AID 686979. actives 12% (n = 420,000); further: nearly all actives have a fitted effect of over 55% in size
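Cell growth measured by CellTiter-Glo luminescence after a minimum 48 h, 37 C compound exposure with 20 nM CPT in Tdp1-knockout DT40 cells stably expressing hTDP1, seeded 400/well; qHTS titration format.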
IL1B secr inh = inflammasome signaling inhibition, IL-1 beta readout; actives 4.7% (n = 360,000); activity change, % at 57.5 µM; AID 743279; THP-1 LPS/ATP IL-1B secretion, AlphaLISA, 16 h; hits give low values; in the data active means activity change below about -50%; inconclusive means mostly about -30% to -49%
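THP-1 cells pretreated 1 hr with compounds (up to 57.5 uM final), then stimulated with LPS (250 ng/mL final) plus ATP (1.25 mM final); secreted IL-1B measured by AlphaLISA after 16 hr, decreased signal indicating inhibition.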
HT1080 IDH1KD tx = toxicity to HT-1080 IDH1 knockdown cells (counter line). HT-1080 IDH1 knockdown viability, ATP luminescence, 48 h. Potency, µM (highest dose often 46.1 µM), most hits filed as cytotoxic. actives 2% (n = 360,000)
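CellTiter-Glo luminescence after 48 h compound exposure at 37 degrees C of IDH1-knockdown HT-1080 cells in 5% FBS RPMI. %Activity scaled between DMSO wells and cell-free media wells, with curves fitted and assigned curve classes.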
Hits are given with their value; i = inactive; ? = inconclusive; nt = no result shown. Unless noted, the call rests on the fitted dose curve; in most records, active means well fitted curve in the direction sought with a large enough effect; inconclusive means small, poorly fitted or top-dose-only effect, or another doubt; inactive means no such curve, though single readings can be large; an effect the other way counts as inactive or inconclusive.

SMILES	HT1080NT lethal	TDP1 cell noCPT	TDP1 cell CPT	IL1B secr inh	HT1080 IDH1KD tx
COc1ccc(NC(=O)c2cc(C3CCCCN3C(=O)CCCc3ccccc3)on2)c(C)c1 (configuration not stated)	i	i	0.73µM	i	i
Cc1ccc(C2CC(c3cccs3)=NN2C(=O)CSc2nc3ccccc3o2)cc1 (configuration not stated)	i	?	14.6µM	?	i
CCOC(=O)c1c(C)[nH]c(C(=O)COC(=O)c2cc(C)oc2C)c1C	i	i	?	?	i
Cc1ccc2[nH]c3c(c2c1)CN(C(=O)CC1(c2ccccc2)CC(=O)N(Cc2cccnc2)C1=O)CC3 (configuration not stated)	nt	16.4µM	?	nt	nt
C[C@]12CC[C@H](O)CC1=CCC1C2CC[C@@]2(C)C1CC[C@@H]2NC(=O)[C@@H](N)Cc1cnc[nH]1 (some centres not stated)	i	?	i	i	i
COC(=O)c1ccc(NC(=O)Cn2nc(-c3ccncc3)nc2SCC(=O)Nc2nccs2)cc1	i	i	i	i	i
CN1OC[C@@H]2CN(C(=S)NCCc3ccccc3)[C@H](c3ccc(-n4ccnc4)cc3)C[C@@H]21	i	i	i	i	i
O=C(CSc1nc2ccccc2[nH]1)Nc1ccc2c(c1)OCCO2	i	i	?	i	i
Cn1cccc1C(=O)N1CCC2(CCCN(Cc3ccncc3)C2)CC1	nt	i	i	nt	nt
CC(C)n1c(-c2ccc(C(C)(C)C)cc2)n[nH]c1=S	i	?	11µM	i	i
CCN(CC)Cc1cc(O)c(CN(CC)CC)cc1O	i	4.1µM	6.5µM	i	i
COc1ccc(NC(=O)C2(C)Cc3c(-c4ccc(N(C)C)cc4)ccnc3O2)cn1 (configuration not stated)	?	9.2µM	23µM	i	?
O=C(NCc1ccccc1F)C(=O)NCC(c1cccs1)S(=O)(=O)c1cccs1 (configuration not stated)	nt	?	i	nt	nt
CN(C(=O)CN1C(=O)/C(=C/c2ccccc2F)SC1=S)C1CCS(=O)(=O)C1 (configuration not stated)	i	?	18.4µM	i	i
CC(=O)Nc1cc[n+](C(C)C(=O)c2ccc(Cl)cc2)cc1 (configuration not stated)	i	16µM	16µM	i	i
Cc1ccc(-n2nnnc2CNC(=O)c2ccc(F)cc2)cc1C	nt	i	i	nt	nt
Cc1cc(C)c2nc(SCC(=O)NCCC3=CCCCC3)cc(C)c2c1	i	20.6µM	?	i	i
CC(C)NC(=O)C1(C)CCCN1Cc1ccccc1C#N (configuration not stated)	i	?	?	i	i
Cc1cccc(NC(=O)c2ccc(OCc3c(C)noc3C)cc2)c1C	i	?	?	i	i
COc1ccc(CC(=O)N(Cc2ccccc2)c2ccc(C)cc2)cc1S(=O)(=O)N1CCOCC1	i	16µM	18µM	i	i
COc1ccc(N2CCN(S(=O)(=O)CCNC(=O)C3CC3)CC2)cc1	i	i	i	i	i
O=C(c1ccc2c(=O)n(CCc3ccccc3)c(=O)[nH]c2c1)N1CCN(c2ccccc2)CC1	i	?	?	i	i
Cc1ccc(-c2ccc(=O)n(Cc3cc(C)ccc3C)n2)cc1	i	21µM	?	?	?
Cc1ccsc1C(=O)N1CCCC(CO)(Cc2ccccc2F)C1 (configuration not stated)	i	?	i	i	i
CCCC(=O)Nc1ccc2c(c1)C(=O)N(C)C[C@@H](OC)[C@H](C)CN(Cc1ccc(-c3ccccn3)cc1)[C@@H](C)CO2	i	23µM	?	?	i
COc1ccc(-c2cn3c(C)c(C(=O)Nc4ccncc4)sc3n2)cc1	?	5.8µM	3.66µM	i	i
CCN(CC)S(=O)(=O)c1ccc(NC(=O)c2ccc(OCC3CCCO3)cc2)cc1 (configuration not stated)	i	14.6µM	23.1µM	?	?
COc1cc(SC)ccc1C(=O)N1CCN(c2ccccc2F)CC1	i	?	i	i	i
CCOC(=O)Cc1ccc(NC(=O)c2ccc(C(C)(C)C)cc2)cc1	i	15µM	18µM	-56	?

High-throughput results deposited in PubChem by National Center for Advancing Translational Sciences (NCATS).
